# PubChem BioAssay (NCATS)
# Inconclusive results are not listed. Entries that show only a call come without a potency. Active and inactive are the calls of the source. Unless noted, calls follow the shape of the dose curve; as a rule, active = well fitted curve in the direction sought with a large enough effect; inconclusive = small, poorly fitted or top-dose-only effect, or another doubt; inactive = no such curve, though single readings can be large; an effect the other way counts as inactive or inconclusive.
# How the values were obtained:
# [1] = AP1 Signaling Pathway (AID 357; active = well fitted curve in either direction with a large enough effect, not every such curve was filed as active); conditions: ME-180 AP-1-bla reporter, EGF-induced, beta-lactamase ratio, 5 h; at 38 µM (top of the series)
# Procedure, shortened: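 ME-180 cells with beta-lactamase reporter under AP-1 response element, stimulated with EC50 EGF; compounds tested in titration series, 5 h at 37 °C. CCF4 substrate added 2.5 h at room temperature; 460/530 nm emission ratio gave %activity and AC50.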
# [2] = target: Cytochrome P450 1A2 (Homo sapiens) (UniProt P05177); assay: p450-cyp1a2 (AID 410; calls by dose curve)
# Sequence of Cytochrome P450 1A2 (Homo sapiens) (P05177 whole entry, looked up): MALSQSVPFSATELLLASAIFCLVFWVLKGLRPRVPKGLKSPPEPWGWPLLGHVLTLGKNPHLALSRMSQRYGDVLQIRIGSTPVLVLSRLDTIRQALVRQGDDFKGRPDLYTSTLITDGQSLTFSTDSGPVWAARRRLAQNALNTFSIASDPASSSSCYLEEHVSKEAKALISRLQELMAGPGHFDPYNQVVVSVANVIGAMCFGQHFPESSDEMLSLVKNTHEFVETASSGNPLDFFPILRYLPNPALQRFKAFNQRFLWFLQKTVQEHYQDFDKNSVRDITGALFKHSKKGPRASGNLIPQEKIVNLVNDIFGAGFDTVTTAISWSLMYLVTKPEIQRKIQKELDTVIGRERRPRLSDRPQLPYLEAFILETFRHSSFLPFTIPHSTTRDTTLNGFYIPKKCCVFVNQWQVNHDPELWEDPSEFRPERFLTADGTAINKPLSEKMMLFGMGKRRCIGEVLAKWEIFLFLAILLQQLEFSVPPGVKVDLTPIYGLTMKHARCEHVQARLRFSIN
# Procedure, shortened: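 20nM CYP1A2 with 100uM Luciferin-ME (at Km) in 100mM KPO4; compound preincubated 10 min, NADPH regeneration added, 60 min at room temperature. Luciferin quantified by luminescence after detection reagent; normalized to 57 uM furafylline.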
# [3] = NFAT Signaling Pathway (AID 444; active = well fitted curve in either direction with a large enough effect, not every such curve was filed as active;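 also: carbachol stimulus at about its EC50 of 1 µM final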); conditions: Jurkat NFAT-bla M1, carbachol, beta-lactamase ratio, 5 h; at 38 µM (top of the series)
# Procedure, shortened: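 Jurkat cells with NFAT-driven β-lactamase reporter and co-expressed M1 receptor, stimulated with carbachol (final 1 uM, ~EC50), compound titration, 5 h at 37 °C. CCF4 loaded 1 h at RT; 460/530 nm ratio gave %activity and AC50.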
# [4] = Stat Signaling Pathway (AID 446; active = well fitted curve in either direction with a large enough effect, not every such curve was filed as active;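 also: ME-180 cervical cancer cells given 40 pM IL-6 alongside compound; SIE-controlled beta-lactamase reporter measured as 460/530 nm FRET emission ratio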); conditions: ME-180 SIE beta-lactamase reporter, IL-6 stimulated, 5 h; at 38 µM (top of the series)
# Procedure, shortened: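 ME-180 SIE-bla cells; overnight plating; cpd + IL-6 40 pM, 5 h, 37 C; LiveBLAzer 2.5 h RT; 460/530 nm emission ratio. Normalized to 300 pM IL-6 and 125 nM JAK inhibitor controls.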
# [5] = target: Glucocorticoid receptor (Homo sapiens) (UniProt P04150); assay: GR-GFP Redistribution (AID 450;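 active = compounds whose dose series gives a full or clear partial fitted curve of increased nuclear translocation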; also: potency is read from the fitted curve at half-maximal effect); conditions: U2OS GR-GFP nuclear translocation, laser cytometry, 2 h
# Sequence of Glucocorticoid receptor (Homo sapiens) (P04150 whole entry, looked up, the tested form may be a part): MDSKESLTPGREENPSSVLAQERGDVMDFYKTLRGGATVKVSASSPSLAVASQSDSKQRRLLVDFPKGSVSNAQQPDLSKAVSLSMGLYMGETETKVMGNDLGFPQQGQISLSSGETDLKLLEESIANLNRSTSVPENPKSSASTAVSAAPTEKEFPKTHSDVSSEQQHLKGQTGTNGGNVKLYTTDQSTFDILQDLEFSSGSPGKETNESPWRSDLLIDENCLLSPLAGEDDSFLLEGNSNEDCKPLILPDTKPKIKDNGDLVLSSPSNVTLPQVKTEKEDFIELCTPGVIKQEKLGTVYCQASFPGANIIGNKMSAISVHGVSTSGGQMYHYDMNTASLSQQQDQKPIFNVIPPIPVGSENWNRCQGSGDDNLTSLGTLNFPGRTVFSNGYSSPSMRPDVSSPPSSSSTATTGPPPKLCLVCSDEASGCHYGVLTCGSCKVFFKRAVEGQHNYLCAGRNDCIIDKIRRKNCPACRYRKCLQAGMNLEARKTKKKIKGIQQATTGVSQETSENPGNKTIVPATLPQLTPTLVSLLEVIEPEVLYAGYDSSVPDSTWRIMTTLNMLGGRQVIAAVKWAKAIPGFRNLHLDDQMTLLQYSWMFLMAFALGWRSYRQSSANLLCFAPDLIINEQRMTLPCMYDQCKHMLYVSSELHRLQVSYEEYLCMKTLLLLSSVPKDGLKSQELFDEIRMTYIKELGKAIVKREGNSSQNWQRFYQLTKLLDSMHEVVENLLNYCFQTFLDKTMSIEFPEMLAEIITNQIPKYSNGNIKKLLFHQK
# [6] = target: Glucocorticoid receptor (Homo sapiens) (UniProt P04150); assay: GR-EFC Redistribution (AID 451; calls by dose curve; also: potency is read from the fitted curve at half-maximal effect); conditions: CHO-K1 GR-EFC translocation, beta-gal luminescence, 2 h
# Procedure, shortened: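 CHO-K1 cells expressing nuclear EA and GR-ED fragments of b-gal; compounds titrated up to 46 uM final, 2 h at 37 C. GR nuclear translocation read as complemented b-gal luminescence after 1 h RT detection.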
# [7] = target: Mitogen-activated protein kinase 10 (Mus musculus) (UniProt Q61831); assay: JNK3 AlphaScreen Assay (AID 530; active = well fitted curve in either direction with a large enough effect, not every such curve was filed as active;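 also: kinase came from lysate of stimulated human HepG2 cells; signal reports phosphorylation of biotinylated GST-cJun 1-79 at Ser73 with 10 µM ATP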)
# Procedure, shortened: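 Pre-activated (IL-1β/TNFα) JNK3 in HepG2 lysates phosphorylates biotin-GST-cJun(1-79), 10 uM ATP; anti-phospho-cJun(Ser73) AlphaScreen read at room temperature, pH 7.6 Tris buffer. Compounds pre-incubated 15 min as titrations.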
# [8] = target: 3',5'-cyclic-AMP phosphodiesterase 4B (Homo sapiens) (UniProt Q07343); assay: qHTS Assay for Inhibitors of PDE-IV (AID 607; active = well fitted activation curve with a large enough effect in the main read-out, with a control signal flat, not every such curve was filed as active)
# Sequence of 3',5'-cyclic-AMP phosphodiesterase 4B (Homo sapiens) (Q07343 whole entry, looked up): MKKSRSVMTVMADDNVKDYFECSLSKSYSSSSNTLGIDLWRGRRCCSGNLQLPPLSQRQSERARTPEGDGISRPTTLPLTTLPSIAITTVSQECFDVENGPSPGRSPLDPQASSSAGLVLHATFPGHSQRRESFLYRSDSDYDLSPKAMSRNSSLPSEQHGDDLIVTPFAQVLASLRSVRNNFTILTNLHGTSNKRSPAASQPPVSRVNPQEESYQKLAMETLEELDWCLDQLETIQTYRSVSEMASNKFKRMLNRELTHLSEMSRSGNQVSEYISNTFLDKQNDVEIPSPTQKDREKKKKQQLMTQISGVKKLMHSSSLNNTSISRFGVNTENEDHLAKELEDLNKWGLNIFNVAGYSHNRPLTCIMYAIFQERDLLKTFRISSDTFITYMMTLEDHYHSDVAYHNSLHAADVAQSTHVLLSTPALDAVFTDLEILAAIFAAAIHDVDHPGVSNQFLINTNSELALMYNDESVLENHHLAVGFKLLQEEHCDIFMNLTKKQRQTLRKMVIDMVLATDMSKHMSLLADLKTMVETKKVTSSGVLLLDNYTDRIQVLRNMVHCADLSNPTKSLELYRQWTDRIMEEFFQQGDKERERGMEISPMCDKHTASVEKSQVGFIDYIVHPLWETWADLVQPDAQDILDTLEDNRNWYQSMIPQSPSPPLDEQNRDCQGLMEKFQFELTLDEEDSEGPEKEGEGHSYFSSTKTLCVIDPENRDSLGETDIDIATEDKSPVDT
# Procedure, shortened: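 ACTOne HEK293 cells carry a modified cAMP-gated CNG channel and express endogenous PDE4; plated 1000 cells/well, compounds up to 22.9 uM final. Membrane-potential dye fluorescence (ex 535/em 590) was read; parental cells received 10 uM forskolin + 100 uM RO 20-1724.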
# [9] = target: Guanine nucleotide-binding protein G(i) subunit alpha-1 (Homo sapiens) (UniProt P63096); assay: qHTS Assay for Inhibitors of RGS12 GoLoco Motif Activity (Green Fluorophore) (AID 879);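 also: negative values mean loss of peptide binding seen as reduced polarization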
# Sequence of Guanine nucleotide-binding protein G(i) subunit alpha-1 (Homo sapiens) (P63096 whole entry, looked up): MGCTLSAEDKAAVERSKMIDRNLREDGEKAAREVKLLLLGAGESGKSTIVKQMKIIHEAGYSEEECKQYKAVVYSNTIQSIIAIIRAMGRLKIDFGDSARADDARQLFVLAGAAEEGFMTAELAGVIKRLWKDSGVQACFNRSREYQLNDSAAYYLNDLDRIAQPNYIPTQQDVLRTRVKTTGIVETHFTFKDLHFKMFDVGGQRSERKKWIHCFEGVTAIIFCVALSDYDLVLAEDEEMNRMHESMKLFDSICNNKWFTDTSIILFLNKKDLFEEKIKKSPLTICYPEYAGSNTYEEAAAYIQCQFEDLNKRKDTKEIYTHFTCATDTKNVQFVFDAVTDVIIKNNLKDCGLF
# Procedure, shortened: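 Fluorescence polarization assay: 50 nM Gαi1 with 10 nM FITC-labeled RGS12 GoLoco peptide in 10 mM Tris pH 7.5, 150 mM NaCl, 0.1 mM GDP, 0.05% NP40, 10 min at room temperature with compound.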
# [10] = target: Cytochrome P450 3A4 (Homo sapiens) (UniProt P08684); assay: qHTS Assay for Activators of Cytochrome P450 3A4 (AID 885); also: nearly all actives have a fitted effect of over 65% in size
# Sequence of Cytochrome P450 3A4 (Homo sapiens) (P08684 whole entry, looked up): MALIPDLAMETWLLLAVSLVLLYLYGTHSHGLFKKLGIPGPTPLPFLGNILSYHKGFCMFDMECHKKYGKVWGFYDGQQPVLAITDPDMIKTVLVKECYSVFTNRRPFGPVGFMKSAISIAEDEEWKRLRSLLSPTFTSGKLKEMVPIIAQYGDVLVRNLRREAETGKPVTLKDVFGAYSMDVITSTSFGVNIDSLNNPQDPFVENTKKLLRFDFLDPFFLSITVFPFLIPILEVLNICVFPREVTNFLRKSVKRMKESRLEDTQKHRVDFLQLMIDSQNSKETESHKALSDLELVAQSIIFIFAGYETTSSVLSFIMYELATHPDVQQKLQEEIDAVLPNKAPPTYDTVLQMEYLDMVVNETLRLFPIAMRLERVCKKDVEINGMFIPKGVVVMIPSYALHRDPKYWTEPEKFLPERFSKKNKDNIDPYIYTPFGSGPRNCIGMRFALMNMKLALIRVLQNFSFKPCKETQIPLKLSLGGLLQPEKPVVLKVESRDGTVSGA
# Procedure, shortened: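 20nM CYP3A4 + 25uM Luciferin-PPXE (=KM), 200mM KPO4; cpd 10 min RT; NADPH regen, 60 min RT; stop w/ detection buffer, 20 min; luminescence. Normalized to 57 uM ketoconazole.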
# [11] = target: Pyruvate kinase (Leishmania mexicana) (UniProt Q27686); assay: qHTS Validation Assay for Inhibitors of Leishmania Mexicana Pyruvate Kinase (AID 945)
# Sequence of Pyruvate kinase (Leishmania mexicana) (Q27686 2-499 E452W): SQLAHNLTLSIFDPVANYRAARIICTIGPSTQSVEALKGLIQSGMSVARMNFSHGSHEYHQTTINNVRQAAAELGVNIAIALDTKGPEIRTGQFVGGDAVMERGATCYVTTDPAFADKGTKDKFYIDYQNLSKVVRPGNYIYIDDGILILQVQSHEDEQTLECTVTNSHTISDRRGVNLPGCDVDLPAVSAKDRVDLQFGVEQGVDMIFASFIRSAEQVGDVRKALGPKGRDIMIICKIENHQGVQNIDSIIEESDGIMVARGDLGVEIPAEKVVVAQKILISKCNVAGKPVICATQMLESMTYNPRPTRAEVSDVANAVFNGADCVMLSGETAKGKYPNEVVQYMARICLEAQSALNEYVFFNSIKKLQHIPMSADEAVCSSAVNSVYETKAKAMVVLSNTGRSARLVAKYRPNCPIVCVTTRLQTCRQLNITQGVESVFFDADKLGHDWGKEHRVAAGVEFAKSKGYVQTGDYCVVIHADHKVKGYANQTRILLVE
# Procedure, shortened: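 An endpoint luciferase assay: 0.2 nM LmPYK E451W turns over 0.5 mM PEP with 0.1 mM ADP for 1 h at room temperature, pH 7.2, before PKLight addition. Values are normalized to DMSO-only wells.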
# [12] = target: Pyruvate kinase PKM (Homo sapiens) (UniProt P14618); assay: qHTS Assay for Activators of Human Muscle Pyruvate Kinase (AID 954; active = well fitted curve in the direction sought with a large enough effect, not every such curve was filed as active)
# Sequence of Pyruvate kinase PKM (Homo sapiens) (P14618 whole entry, looked up): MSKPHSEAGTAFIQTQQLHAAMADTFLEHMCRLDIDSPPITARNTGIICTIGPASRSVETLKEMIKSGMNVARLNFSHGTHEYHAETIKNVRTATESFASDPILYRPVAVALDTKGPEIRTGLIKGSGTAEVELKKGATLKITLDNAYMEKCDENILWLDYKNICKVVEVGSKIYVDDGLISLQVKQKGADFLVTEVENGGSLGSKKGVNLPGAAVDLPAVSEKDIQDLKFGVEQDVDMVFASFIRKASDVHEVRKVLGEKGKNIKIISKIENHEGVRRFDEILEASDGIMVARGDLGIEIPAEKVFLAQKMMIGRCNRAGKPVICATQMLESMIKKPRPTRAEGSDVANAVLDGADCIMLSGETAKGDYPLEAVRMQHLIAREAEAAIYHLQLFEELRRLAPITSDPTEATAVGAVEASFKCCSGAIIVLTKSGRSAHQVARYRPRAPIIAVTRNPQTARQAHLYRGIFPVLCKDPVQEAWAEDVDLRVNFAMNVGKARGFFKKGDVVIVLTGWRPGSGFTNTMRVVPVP
# Procedure, shortened: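 Luminescence from a luciferase ATP-detection/stop reagent reported PKM2 activity. Reactions contained 0.1 nM purified human enzyme, 0.5 mM PEP, 0.1 mM ADP and 7 mM MgCl2 at pH 7.2, run 1 h at RT.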
# [13] = target: Alpha-galactosidase A (Homo sapiens) (UniProt P06280); assay: Counterscreen for Glucocerebrosidase Inhibitors: qHTS Assay for Human alpha-Galactosidase at pH 4.5 (AID 992)
# Sequence of Alpha-galactosidase A (Homo sapiens) (P06280 whole entry, looked up): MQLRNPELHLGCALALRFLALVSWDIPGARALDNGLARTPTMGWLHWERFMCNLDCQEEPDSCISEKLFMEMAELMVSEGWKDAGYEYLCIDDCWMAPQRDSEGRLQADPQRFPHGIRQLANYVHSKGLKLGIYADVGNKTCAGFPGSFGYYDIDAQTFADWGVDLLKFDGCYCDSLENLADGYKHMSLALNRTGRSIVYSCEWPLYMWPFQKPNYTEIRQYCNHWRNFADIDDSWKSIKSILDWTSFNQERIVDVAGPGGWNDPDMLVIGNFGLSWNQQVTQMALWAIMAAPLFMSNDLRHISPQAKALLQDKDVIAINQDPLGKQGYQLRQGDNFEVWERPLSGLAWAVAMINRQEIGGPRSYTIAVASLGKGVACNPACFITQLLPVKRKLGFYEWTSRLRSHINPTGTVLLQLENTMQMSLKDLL
# Procedure, shortened: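 Enzyme at 2 nM final was combined with compound (0.7 nM to 77 uM) and 80 uM 4-methylumbelliferyl alpha-D-galactopyranoside in 50 mM citric acid, 0.005% Tween-20, pH 4.5. After 20 min at room temperature, fluorescence was read (Ex 365/Em 440 nm); AC50 came from Hill fits.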
# [14] = target: alpha-glucosidase (Oryza sativa, rice) (UniProt Q653V4); assay: Counterscreen for Glucocerebrosidase Inhibitors: qHTS Assay for Rice alpha-Glucosidase at pH 5.0 (AID 997)
# Procedure, shortened: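 Rice alpha-glucosidase (4 nM final) with 400 uM 4-methylumbelliferyl-alpha-D-glucopyranoside in citrate buffer pH 5.0, 20 min at room temperature, stopped at pH 10; fluorescence 365/440 nm, compounds 0.7 nM–77 uM, AC50 from Hill fits.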
# [15] = Validation of Assay for Modulators of Lamin A Splicing (AID 1459; active = well fitted curve in the direction sought with a large enough effect in the signal ratio; the % refers to the signal ratio;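 also: cells exposed to compound for two days before reading; ratio rise marks activators and ratio drop marks inhibitors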)
# Procedure, shortened: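 S3 HeLa stably expressing lamin A-EGFP splicing minigene and DsRed2, 600 cells/well in Opti-MEM with 2% FBS, treated 48 h at 37C; laser-scanning cytometry gives GFP/RFP total intensity ratio; ancitabine positive control, 0.5% DMSO vehicle.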
# [16] = qHTS Assay for Lipid Storage Modulators (AID 1519; calls by dose curve); conditions: Drosophila S3 cells, BODIPY lipid droplet/cell ratio, laser cytometry, cells loaded with oleic acid
# Procedure, shortened: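 Cells seeded at 5,000 per well were treated with compounds over a concentration series and loaded with oleic acid (400 uM, as added). Lipid droplet fluorescence (488 nm excitation, 500-530 nm channel) was read by laser-scanning cytometry and normalized to 20 uM Triacsin C.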
# [17] = target: DNA repair nuclease/redox regulator APEX1 (Homo sapiens) (UniProt P27695); assay: qHTS Validation Assay for Inhibitors of the Human Apurinic/apyrimidinic Endonuclease 1 (APE1) (AID 1705;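 also: TAMRA fluorescence gain over two minutes as APE1 cuts a quenched THF abasic duplex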)
# Sequence of DNA repair nuclease/redox regulator APEX1 (Homo sapiens) (P27695 whole entry, looked up): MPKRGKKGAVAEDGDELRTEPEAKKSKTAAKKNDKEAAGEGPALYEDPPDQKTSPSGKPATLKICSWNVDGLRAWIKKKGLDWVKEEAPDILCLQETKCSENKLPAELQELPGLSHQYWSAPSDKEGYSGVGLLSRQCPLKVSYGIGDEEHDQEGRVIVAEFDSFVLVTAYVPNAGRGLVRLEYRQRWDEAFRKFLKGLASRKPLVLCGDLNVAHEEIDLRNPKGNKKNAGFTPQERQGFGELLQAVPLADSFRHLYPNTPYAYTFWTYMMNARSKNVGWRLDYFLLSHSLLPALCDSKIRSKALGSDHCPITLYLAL
# Procedure, shortened: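 Fluorogenic double-stranded THF abasic-site substrate (5'-TAMRA/3'-BHQ-2), 50 nM final. Enzyme preincubated with compound 15 min at room temperature, then substrate added. Kinetic fluorescence (ex 525/em 598 nm) read three times at 60 s intervals; activity taken as third-minus-first read difference.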
# [18] = Counterscreen for APE1 Inhibitors: Fluorescent Dye Displacement Validation Assay (AID 1707)
# Procedure, shortened: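 Thiazole Orange displacement from dsDNA: 250 nM ThO with 50 nM TAMRA-labelled abasic-site (tetrahydrofuran) duplex in 50 mM Tris-HCl pH7.5, 50mM NaCl, 2 mM MgCl2, 0.01% Tween-20. Loss of endpoint fluorescence (ex 480 nm, em 540 nm) flags DNA binders.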
smiles,measurement,setting,value
CC(N)=NCc1cccc(CN)c1,"activity change, negative = inhibition",[1],-2.56% (inactive)
same,Potency,[2],inactive
same,"activity change, negative = inhibition",[3],-2.12% (inactive)
same,"activity, negative = inhibition",[4],3.99% (inactive)
same,Potency,[5],> 46 µM (inactive)
same,Potency,[6],> 46 µM (inactive)
same,Potency,[7],inactive
same,Potency,[8],inactive
same,outcome,[9],inactive
same,Potency,[10],inactive
same,Potency,[11],inactive
same,outcome,[12],inactive
same,outcome,[13],inactive
same,outcome,[14],inactive
same,outcome,[15],inactive
same,"activity change, negative = inhibition",[16]; at 57.5 µM (top of the series),0.387% (inactive)
same,max response,[16]; measured here: cell count channel max response,-16.1%
same,max response,[16]; measured here: lipid channel max response,-15%
same,Potency,[17],inactive
same,Potency,[18],inactive
